Data on five molecules can be found in PubChem BioAssay.

Structures are written as SMILES. Results filed as inconclusive are left out. The source made the active and inactive calls.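 The calls were made as follows, unless noted: active = Her2 level under about 52% in both replicate screens, with viability over 70% of control (limit read from the data); inconclusive = Her2 under the limit in one screen only, or viability under 70%; inactive = Her2 level above the set limit.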

Experiment [1] in a line: reducers of endogenous Her2 protein level, primary screen, SKBR3 breast tumor cells, AlphaScreen, ATP viability (AID 461).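 As to Her2 level: lower value means less Her2 protein in the cells.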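 As to viability: percent of carrier control wells set as 100% viability.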 Conditions: 18-24 h, measured here: SKBR3 viability, ATP luminescence, at 10 µM. (In general: Bead proximity is the source of the signal in Alpha formats.)
Experiment [2] deals with Receptor tyrosine-protein kinase erbB-2 (Homo sapiens) (UniProt P04626). The experiment is described as above. Conditions: 18-24 h, at 10 µM, stronger effect = lower value.
Sequence of Receptor tyrosine-protein kinase erbB-2 (Homo sapiens) (P04626 whole entry, looked up): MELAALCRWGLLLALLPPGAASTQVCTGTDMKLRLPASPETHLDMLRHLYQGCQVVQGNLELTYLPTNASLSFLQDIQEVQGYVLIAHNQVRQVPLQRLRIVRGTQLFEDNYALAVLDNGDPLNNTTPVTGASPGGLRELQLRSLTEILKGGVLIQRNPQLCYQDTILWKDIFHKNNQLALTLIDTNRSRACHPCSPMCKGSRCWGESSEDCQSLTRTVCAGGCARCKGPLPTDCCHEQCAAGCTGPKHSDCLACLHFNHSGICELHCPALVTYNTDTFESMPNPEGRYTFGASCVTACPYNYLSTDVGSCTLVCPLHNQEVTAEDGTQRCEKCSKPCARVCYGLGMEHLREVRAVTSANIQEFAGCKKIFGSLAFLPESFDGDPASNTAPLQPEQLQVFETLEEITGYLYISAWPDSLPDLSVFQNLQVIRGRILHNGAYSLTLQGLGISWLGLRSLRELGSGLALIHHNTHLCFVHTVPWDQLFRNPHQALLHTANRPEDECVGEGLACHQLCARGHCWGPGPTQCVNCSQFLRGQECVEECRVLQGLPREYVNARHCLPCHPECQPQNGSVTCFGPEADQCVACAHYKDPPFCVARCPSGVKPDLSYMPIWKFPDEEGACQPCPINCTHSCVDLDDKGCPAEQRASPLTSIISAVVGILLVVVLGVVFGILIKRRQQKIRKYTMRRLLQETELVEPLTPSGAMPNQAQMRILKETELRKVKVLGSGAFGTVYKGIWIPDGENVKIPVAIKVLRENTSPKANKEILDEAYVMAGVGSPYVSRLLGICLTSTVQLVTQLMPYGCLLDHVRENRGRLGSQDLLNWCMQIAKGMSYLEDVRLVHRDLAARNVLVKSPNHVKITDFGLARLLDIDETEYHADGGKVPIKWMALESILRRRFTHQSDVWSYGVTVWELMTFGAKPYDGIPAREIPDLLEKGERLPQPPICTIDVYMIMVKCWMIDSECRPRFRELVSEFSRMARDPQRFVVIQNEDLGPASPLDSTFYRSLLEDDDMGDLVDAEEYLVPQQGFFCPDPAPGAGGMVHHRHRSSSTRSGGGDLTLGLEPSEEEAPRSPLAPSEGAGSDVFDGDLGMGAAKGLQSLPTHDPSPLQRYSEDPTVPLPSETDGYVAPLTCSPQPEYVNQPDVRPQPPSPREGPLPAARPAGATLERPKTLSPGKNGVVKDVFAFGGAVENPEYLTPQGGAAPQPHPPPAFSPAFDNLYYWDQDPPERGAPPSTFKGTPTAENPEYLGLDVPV
Experiment [3] in a line: SK-BR-3 cell growth inhibitors, pilot screen, 24 h, human (AID 572;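 active = viability at or below 10% of carrier control in both of two separate runs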;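 also: compound exposure lasted between 18 and 24 h rather than exactly 24 h; 100% = carrier-treated control wells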). Conditions: SK-BR-3 viability, CellTiter-Glo luminescence, at 10 µM, stronger effect = lower value.
Experiment [4] in a line: HUVEC growth inhibition – cell-based, human, primary screen (AID 575;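 active = viability at or below 30% in both replicate assays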;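 also: 100% = median of untreated cell wells with 0.1% DMSO on each plate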). Conditions: HUVEC proliferation, CellTiter-Glo luminescence, 72 h; at 10 µM; stronger effect = lower value. (In general: Cellular ATP, detected with luciferase, serves as a proxy for viable cell number.)
The nature of experiment [5]: growth inhibitors of H69AR lung tumor, primary screen, human, duplicate replicates (AID 580;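 active = viability at or under a set limit in both replicates, limit being median viability minus 3 SD, cut at about 48% in these data, passing the limit was not always enough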;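 also: 100% = mean luminescence of untreated wells and 0% = no signal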). Conditions: H69AR lung tumor cells viability, ATP luminescence, 72 h; at 10 µM; stronger effect = lower value.
Experiment [6] is described as follows: reversal of MRP1-mediated doxorubicin resistance, pilot screen, H69AR cells, doxorubicin co-treatment (AID 601;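 active = viability loss from added drug above about 55%, and viability with drug at most 40%, in both replicates, limit read from the data, passing the limit was not always enough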). Conditions: CellTiter-Glo, 72 h, at 10 µM; for differential viability (reversal): stronger effect = higher value.
A short description of experiment [7]: 384-well plate pilot, post-Golgi transport modulator project, inhibition of yeast transport mutant growth (AID 636; in the data active = inhibition above about 31%). Conditions: absorbance 615 nm, about 18 h, stronger effect = higher value.
A short description of experiment [8]: growth suppression of yeast trafficking mutant, preliminary HTS, modulators of trafficking downstream of Golgi apparatus project, 1536-format plate, OD 615 nm (AID 637; in the data active = inhibition above about 30%). Conditions: yeast transport mutant growth, absorbance 615 nm, 18 h; stronger effect = higher value.
Experiment [9] in a line: OD615 S. cerevisiae growth inhibition, permissive medium, pilot counter-assay, permissive growth control for S. cerevisiae lifespan shortening project (AID 705;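 active = growth inhibition above 25% in both replicates, a cutoff set 3 SD above the mean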). Conditions: OD615, 24 h, at 10 µM, stronger effect = higher value.
A short description of experiment [10]: Restrictive medium S. cerevisiae growth inhibition, OD615, pilot screen of yeast lifespan reduction project, restrictive growth control (AID 706;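 active = growth inhibition above a set limit, 3 SD over mean compound inhibition, in both replicates, cut at about 43% in these data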;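 also: modified DeaD lifespan yeast strain shifted to restrictive glucose medium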). Conditions: OD615, 48 h, at 10 µM, stronger effect = higher value.
Experiment [11] in a line: viability gain of MRP-1-high H69AR cells under doxorubicin, pilot screen, MRP-1 activator project, CellTiter-Glo, duplicate (AID 807;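 active = viability increase at or above a cutoff of the median across tested compounds plus 3 SD, cut at about 8.5% in these data, passing the limit was not always enough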;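 also: compound pretreatment 18-22 h then 72 h combined with doxorubicin; 0% = doxorubicin alone and 100% = vehicle without doxorubicin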). Conditions: H69AR viability with doxorubicin, CellTiter-Glo luminescence; at 10 µM; stronger effect = higher value.
Experiment [12] can be described thus: growth suppression of beta-catenin knockout HCT116, pilot screen, human colon tumor cells (AID 823;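 active = cell viability at or below a set limit in both duplicate runs, the limit being the all-compound median minus 4 SD, cut at about 23% in these data, passing the limit was not always enough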;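 also: 0% = wells killed by 20 µM Hyamine and 100% = untreated DMSO cell wells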). Conditions: CellTiter-Glo, 60 h, at 10 µM, stronger effect = lower value.
A short description of experiment [13]: growth suppression of PTEN-deleted HCT116, pilot screen, cell-based, HCT116 clonal line, CellTiter-Glo (AID 824;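 active = viability at or below 27.92% in each of two runs, the all-compound median minus 4 SD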;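 also: 0% = 20 µM Hyamine control and 100% = vehicle cell control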). Conditions: 60 h, at 10 µM, stronger effect = lower value.
A short description of experiment [14]: inhibitors of the yeast RAM network, pilot screen, dse1pr::URA3 reporter, 5-FOA selection (AID 869;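 active = inhibition over a set limit, the all-compound mean plus 3 SD, in both replicate runs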;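 also: 0% = DMSO wells with no growth and 100% = 10 µM 1-NA-PP1 with full growth; RAM network block rescues cells from 5-FOA so hits raise OD615 growth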). Conditions: S. cerevisiae dse1pr::URA3 5-FOA growth, OD615, 2 d; at 10 µM; stronger effect = higher value; strain carries analog-sensitive mutant Cbk1 kinase.
Experiment [15] is described as follows: RAM signaling pathway blockade in yeast – S. cerevisiae, Pdr1DBD-CYC8 efflux-inhibited sensitized strain, primary screen (AID 1298;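 active = RAM network inhibition above 8.4% in each of two replicates, 3 SD over the compound average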;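 also: 0% = DMSO untreated cells without growth and 100% = 10 µM 1-NA-PP1 full growth; higher means more yeast growth rescued from 5-FOA killing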). Conditions: S. cerevisiae cbk1-as DSE1-URA3 strain, 5-FOA growth OD615, 2 d; at 50 µM; stronger effect = higher value.
[16] abbreviates: H69AR cells + 2 uM doxorubicin, measured here: viability with 2 uM doxorubicin, stronger effect = lower value.
Setting [17] is: H69AR cells, compound alone cytotoxicity.

The viability is a read-out of living cells in per cent, often relative to untreated cells. What is called inhibition is the relative decrease from the control value, in per cent. With `Cc1cc(NS(=O)(=O)c2ccc(NC(=O)COc3ccccc3C(C)C)cc2)no1`, the viability in experiment [1] was 98%; in [3], 98% (inactive); in [4], 80.9% (inactive); in experiment [5], 88.9% (inactive); in experiment [6] (setting [16]), 87.6%; in experiment [6] (setting [17]), 88.9%. Also, the results for the viability in experiment [12] and in [13] were 93.6% (inactive) and 83.4% (inactive), respectively. The Her2 level in [2] is 90.5% (inactive). Moreover, the differential viability (reversal) in [6] (H69AR cells + 2 uM doxorubicin) is 1.26% (inactive). Moreover, the inhibition in experiment [7] is -5.2% (inactive); in [8] it was -3.33% (inactive); in experiment [14], 2.17% (inactive). For the same molecule, the growth inhibition in experiment [9] was -12% (inactive); in [10], -18.1% (inactive). Moreover, in experiment [11], the viability increase was -1.38% (inactive). Further, in experiment [15], the RAM network inhibition is 4.16% (inactive).

With `COc1ccc(OCc2nc(C#N)c(N3CCN(c4ccc(OC)cc4)CC3)o2)cc1`, the viability was 94% in [1]; 94% (inactive) in experiment [3]; 90.6% (inactive) in [4]; 94% (inactive) in [5]; 79% in experiment [6] (setting [16]); 94% in [6] (setting [17]). The viability in [12] is 72.5% (inactive); in experiment [13], 73.5% (inactive). The Her2 level in experiment [2] is 115% (inactive). For the same molecule, the differential viability (reversal) in experiment [6] (H69AR cells + 2 uM doxorubicin) is 15% (inactive). For the same molecule, the values for the inhibition in experiment [7], in experiment [8] and in experiment [14] were -3.07% (inactive), -8.17% (inactive) and 1.06% (inactive), respectively. In addition, the growth inhibition is -0.985% (inactive) in [9] and -1.77% (inactive) in experiment [10]. In addition, in [11], the viability increase is 9.38% (active). Also, in experiment [15], the RAM network inhibition was 9.16% (inactive).

Turning to `CCOC(=O)N1CCC(NC(=O)c2ccc(CS(=O)(=O)c3c(Cl)cccc3Cl)o2)CC1`, the viability is 84.5% in [1]; 84.5% (inactive) in experiment [3]; 95.8% (inactive) in [4]; 104% (inactive) in [5]; 96.6% in experiment [6] (setting [16]); 104% in experiment [6] (setting [17]). Further, the viability is 106% (inactive) in experiment [12] and 93.5% (inactive) in [13]. In experiment [2], the Her2 level was 90% (inactive). For the same molecule, the differential viability (reversal) in experiment [6] (H69AR cells + 2 uM doxorubicin) is 6.95% (inactive). Moreover, the inhibition in experiment [7] is 2.31% (inactive); in [8], 0.83% (inactive); in experiment [14], 1.53% (inactive). The growth inhibition in [9] was -12.4% (inactive); in experiment [10] it was -27.1% (inactive). Further, the viability increase in experiment [11] was -1.87% (inactive). Further, the RAM network inhibition in [15] was 2.82% (inactive).

Turning to `CCOC(=O)N1CCC(NC(=O)CN2C(=O)CCSc3ccccc32)CC1`, the viability in experiment [1] is 96.5%; in experiment [3] it was 96.5% (inactive); in experiment [4] it was 87.5% (inactive); in experiment [5] it was 93.1% (inactive); in experiment [6] (setting [16]), 96.6%; in [6] (setting [17]), 93.1%. The figures for the viability in experiment [12] and in experiment [13] were 106% (inactive) and 101% (inactive), respectively. In addition, the Her2 level in [2] is 97.5% (inactive). In addition, the differential viability (reversal) in experiment [6] (H69AR cells + 2 uM doxorubicin) was -3.45% (inactive). Also, the inhibition in experiment [7] was -1.87% (inactive); in experiment [8] it was -1.15% (inactive); in experiment [14], 2.65% (inactive). Besides, the results for the growth inhibition in [9] and in experiment [10] were 5.44% (inactive) and -4.73% (inactive), respectively. In addition, the viability increase in [11] is 1.02% (inactive). For the same molecule, in experiment [15], the RAM network inhibition was -0.42% (inactive).

With `Cc1ccc(N=Cc2ccc(O)cc2O)cc1F`, the viability was 112% in [1]; 112% (inactive) in [3]; 69.3% (inactive) in experiment [4]; 81.9% (inactive) in experiment [5]; 73.1% in [6] (setting [16]); 81.9% in experiment [6] (setting [17]). Moreover, the results for the viability in [12] and in experiment [13] were 76% (inactive) and 77.8% (inactive), respectively. In addition, the Her2 level in [2] is 80% (inactive). The differential viability (reversal) in [6] (H69AR cells + 2 uM doxorubicin) was 8.83% (inactive). Also, the values for the inhibition in experiment [7], in [8] and in experiment [14] were -2.34% (inactive), 6.39% (inactive) and 0.995% (inactive), respectively. Further, the growth inhibition in experiment [9] is -10.6% (inactive); in experiment [10], -25.5% (inactive). In experiment [11], the viability increase is -4.99% (inactive). Besides, in experiment [15], the RAM network inhibition was 0.31% (inactive).
